Screens: PubChem BioAssay, several laboratories
An excerpt weighted towards active compounds, which were near 1.9% of everything screened.
SDO1 yeast rescue: restores growth of sdo1-depleted yeast; actives 0.21% (n = 140,000); z-score at 10 µM; S. cerevisiae sdo1-depleted JHY4D growth rescue, OD600 30 h; active compounds read high; pdr5 snq2 efflux-pump mutant strain;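 active = z-score above 3 at both the 24 hr and the 30 hr optical density reads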;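 note: z-score against mean and SD of all compound wells on the same plate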
sEH inhibitor: soluble epoxide hydrolase (human) inhibition; recombinant human sEH enzymatic activity assay; AID 707; actives 0.34% (n = 91,000); inhibition, % at 2 µM; P34913; in the data active = inhibition above about 80%
Target sequence (P34913 whole entry, looked up): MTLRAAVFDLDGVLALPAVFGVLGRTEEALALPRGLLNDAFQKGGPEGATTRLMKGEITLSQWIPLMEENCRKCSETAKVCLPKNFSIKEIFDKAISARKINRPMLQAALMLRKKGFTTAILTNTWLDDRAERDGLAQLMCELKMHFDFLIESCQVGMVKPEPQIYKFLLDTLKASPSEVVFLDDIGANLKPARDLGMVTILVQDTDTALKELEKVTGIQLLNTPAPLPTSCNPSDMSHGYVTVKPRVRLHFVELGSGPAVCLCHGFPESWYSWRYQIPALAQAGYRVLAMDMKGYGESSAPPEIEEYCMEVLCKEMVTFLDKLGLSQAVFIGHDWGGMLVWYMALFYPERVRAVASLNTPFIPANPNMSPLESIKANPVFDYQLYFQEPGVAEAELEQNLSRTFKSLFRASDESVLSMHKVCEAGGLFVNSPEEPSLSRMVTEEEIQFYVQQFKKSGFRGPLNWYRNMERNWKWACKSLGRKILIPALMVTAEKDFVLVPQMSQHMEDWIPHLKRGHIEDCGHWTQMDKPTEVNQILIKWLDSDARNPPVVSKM
sEH activator: soluble epoxide hydrolase (human) activation. activation, % at 2 µM. actives 0.04% (n = 91,000). AID 717. purified human sEH enzymatic activity, activator screen; in the data active = activation above about 37%
Measles CPE: protection of cells from measles virus. Measles virus-infected cells, CPE protection, absorbance. protection (pct of control), % at 4 µM. actives 1.5% (n = 140,000); in the data active = protection mostly above about 24%, no sharp cut-off; inactive = mostly below about 26%
sdo1 rescue conf: SDO1-depleted yeast growth rescue confirmation; OD recovery (no concentration beside the values); S. cerevisiae JHY4D (SDO1-depleted) growth rescue, OD600, 30 h; active compounds read high; efflux-deficient strain, SNQ2 and PDR5 mutated; shares compounds with SDO1 yeast rescue; actives 44% (n = 440); AID 949;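 active = yeast growth recovered at 30 hours, either rising with dose fitted slope above 0.001 or with average optical density gain above 0.07, some results past the limit were not filed as active; inactive = growth falling with dose or no effect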;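 note: gain in OD600 from 0 h to 30 h averaged across all seven doses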
* = called active by the depositor; nt = not tested or not shown.

SMILES | SDO1 yeast rescue | sEH inhibitor | sEH activator | Measles CPE | sdo1 rescue conf
Cc1ccc(Cn2c(CN3CC(C)OC(C)C3)nc3c2c(=O)n(C)c(=O)n3C)cc1 (configuration not stated) | 8.78* | -0.7 | 4.4 | 30.3 | 0.0574*
O=C(c1ccccc1)N1CCn2c(nc3ccccc32)C1 | 0.6 | nt | nt | 8.5 | nt
CCCN1Cc2cccc(C(=O)N3CCN(c4ccc(F)cc4)CC3)c2C1=O | 0.78 | -3.4 | 3.6 | 7.7 | nt
OCCCN1CCN(CCCOc2ccccc2-c2ccccc2)CC1 | 0.42 | nt | nt | 6.1 | nt
CN1CCN(Cc2nc3c(c(=O)n(C)c(=O)n3C)n2CCCc2ccccc2)CC1 | 11.3* | 3.8 | -1.1 | 12.1 | 0.129*
CCOC(=O)C1CCCN(C(=O)c2ccccc2SCCOC)C1 (configuration not stated) | 1.61 | 6.1 | -2.5 | 8.6 | 0.0814*
CCCCNC(=O)c1ccc2c(=O)n(CCCOCC)c(=S)[nH]c2c1 | -0.18 | 77.0 | -76.4 | 17.8 | nt
Nc1ccc(-n2nncc2-c2ccc(Cl)cc2)cc1 | 12.7* | 2.7 | -0.9 | 9.4 | 0.0438
COCCCNC(=O)CCCn1c(=O)[nH]c2ccccc2c1=O | 0.65 | 0.0 | 1.2 | 6.2 | nt
COc1cc(OC)c(-c2c3cc(O)c(=O)cc-3oc3cc(O)c(O)cc23)cc1OC | 3.77* | nt | nt | nt | -0.0253
CN(CC(=O)NCc1cccnc1)S(=O)(=O)c1ccc2c(c1)c(=O)n(C)c(=O)n2C | 3.01* | 8.4 | -9.4 | 15.7 | 0.0744*
CCN(CC)S(=O)(=O)c1ccc(C(=O)Nc2cc3oc4ccccc4c3cc2OC)cc1 | 1.19 | nt | nt | 12.2 | 0.0201
O=C(Nc1ccc2c(c1)OCCO2)C1CCN(S(=O)(=O)Cc2ccccc2)CC1 | 0.45 | 27.7 | -26.5 | 17.2 | nt
Cc1cccc(N2C(=O)CC(N3CCN(C(=O)c4ccccc4)CC3)C2=O)c1 (configuration not stated) | -0.44 | 9.8 | -7.4 | 14.6 | nt
O=C(O)/C=C/C(=O)Nc1ccc(SC(F)(F)F)cc1 | 0.44 | nt | nt | 10.1 | nt
O=C(/C(=C(\[O-])c1ccccc1)[n+]1ccc2ccccc2c1)c1ccccc1 | 7.91* | nt | nt | 14.2 | 0.0395
CCOc1ccccc1/C=N/Nc1ccccc1[N+](=O)[O-] | 1.2 | -6.2 | 4.1 | 1.0 | 0.0523
CC(=O)N/C(=C\c1ccc(F)cc1)C(=O)OC(C)C | 3.35* | nt | nt | 3.4 | 0.098*
O=C(CSc1nc(O)cc(=O)n1-c1ccccc1)N1CCCCC1 | -0.03 | 1.1 | -3.1 | 0.1 | nt
O=C(Cc1cccs1)Nc1ccc(-c2nnc(-c3ccccc3)o2)cc1 | nt | 0.7 | 2.0 | nt | nt
C=CCOC(=O)Nc1c(C(=O)OC)[nH]c2ccccc12 | 3.87* | 12.0 | -11.9 | 6.0 | 0.0291
O=C(NCc1ccccc1)C(Cc1ccccc1)N1C(=O)C2C3CCC(C3)C2C1=O (configuration not stated) | -0.43 | 0.9 | -0.3 | 25.0 | nt
